From PubChem BioAssay AID1326 (NMMLSC, 2008)
The campaign covered roughly 190,000 compounds. About 130 (0.068%) were called active. No stated cut-off is given here; in the data, active means inhibition above about 40%; inactive means the rest. Many of the other results were omitted from the sample, so actives are more common in it than they were.

These molecules were tested against ATP-dependent translocase ABCB1 (Homo sapiens) (UniProt P08183) (assay: ABCB1 efflux pump inhibitors, primary screen, cell-based, multiplex, flow cytometry, ABCG2 counter-screen (AID 1326;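 further: 0% = vehicle and 100% = reference inhibitor; higher value means more JC-1 retained so stronger ABCB1 efflux block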)). Settings: CCRF-Adr cells, JC-1 efflux, at 6.6 µM, hits give high values.
Sequence of ATP-dependent translocase ABCB1 (Homo sapiens) (P08183 whole entry, looked up): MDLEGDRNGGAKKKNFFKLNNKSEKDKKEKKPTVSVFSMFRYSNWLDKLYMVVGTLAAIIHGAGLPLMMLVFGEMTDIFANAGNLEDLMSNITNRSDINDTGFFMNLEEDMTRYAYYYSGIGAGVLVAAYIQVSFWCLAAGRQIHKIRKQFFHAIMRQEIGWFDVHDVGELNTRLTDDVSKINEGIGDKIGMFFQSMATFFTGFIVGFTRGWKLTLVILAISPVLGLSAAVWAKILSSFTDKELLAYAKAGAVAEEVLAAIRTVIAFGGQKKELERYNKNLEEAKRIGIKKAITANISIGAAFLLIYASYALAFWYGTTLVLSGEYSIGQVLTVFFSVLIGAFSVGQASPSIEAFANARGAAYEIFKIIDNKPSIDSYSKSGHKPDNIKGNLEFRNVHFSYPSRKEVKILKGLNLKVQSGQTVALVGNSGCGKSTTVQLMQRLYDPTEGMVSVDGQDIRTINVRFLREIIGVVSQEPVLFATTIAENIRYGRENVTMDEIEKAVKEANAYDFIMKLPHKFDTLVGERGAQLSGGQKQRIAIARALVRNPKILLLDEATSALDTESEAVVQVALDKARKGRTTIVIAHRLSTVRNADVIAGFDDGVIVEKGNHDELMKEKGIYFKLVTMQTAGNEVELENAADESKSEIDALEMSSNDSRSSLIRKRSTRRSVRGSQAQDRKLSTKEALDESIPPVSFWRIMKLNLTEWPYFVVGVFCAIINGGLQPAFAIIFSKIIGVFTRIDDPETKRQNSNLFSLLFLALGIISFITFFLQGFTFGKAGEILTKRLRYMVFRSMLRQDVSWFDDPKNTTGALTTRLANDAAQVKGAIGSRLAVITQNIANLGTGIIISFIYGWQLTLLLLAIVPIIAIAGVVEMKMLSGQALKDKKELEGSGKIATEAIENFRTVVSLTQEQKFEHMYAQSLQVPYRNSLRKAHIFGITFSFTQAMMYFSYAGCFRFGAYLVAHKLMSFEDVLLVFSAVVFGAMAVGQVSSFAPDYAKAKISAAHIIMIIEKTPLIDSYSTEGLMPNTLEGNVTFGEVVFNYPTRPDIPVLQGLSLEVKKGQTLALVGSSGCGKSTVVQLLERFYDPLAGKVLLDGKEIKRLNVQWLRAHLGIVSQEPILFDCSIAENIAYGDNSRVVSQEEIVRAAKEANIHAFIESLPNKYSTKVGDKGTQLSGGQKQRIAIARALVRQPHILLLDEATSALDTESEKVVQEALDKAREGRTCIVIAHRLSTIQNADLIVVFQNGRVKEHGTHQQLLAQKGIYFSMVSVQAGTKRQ

Q: With CC(=O)Nc1ccccc1OC(C)C(=O)N1CCC(C)CC1 (stereo unspecified) as the molecule, how does the inhibition read?
A: The inhibition was 0.05% (inactive).

Q: Which inhibition does the source give for O=C(Oc1c(-c2ccco2)oc2ccccc2c1=O)c1cccnc1 here?
A: Its inhibition is 1.71% (inactive).

Q: With O=C(Cc1c[nH]c2ccccc12)N/N=C/c1cccc(F)c1 as the molecule, how does the inhibition read?
A: The inhibition was -0.1% (inactive).

Q: How did the inhibition turn out when Cc1nc(CC(=O)NNS(=O)(=O)c2ccc(F)c(Cl)c2)cs1 was run?
A: The inhibition was 1.15% (inactive).

Q: For C=CCc1cccc2cc(C(=O)NC3CCCC3)c(=O)oc12, which inhibition is on record?
A: The inhibition was 1.75% (inactive).

Q: For Nc1nc(CC(=O)CSc2ccc(Cl)cc2)nc(Nc2ccc(F)cc2)n1, which inhibition is on record?
A: The inhibition was 0.01% (inactive).

Q: With N#Cc1ccccc1NC(=O)c1cccc(COc2ccc(Cl)cc2Cl)c1 as the molecule, how does the inhibition read?
A: Its inhibition is -0.17% (inactive).

Q: Which inhibition does the source give for CC(C)CCN1CCN(C/C=C/c2ccco2)CC1CCO (stereo unspecified) here?
A: The inhibition was 0.24% (inactive).

Q: How did the inhibition turn out when COc1cc(C(=S)NCc2ccccc2)cc(Br)c1O was run?
A: Its inhibition is -0.65% (inactive).

Q: Cc1c(Cl)c([N+](=O)[O-])nn1CC(=O)NCC1CCCO1 (stereo unspecified) was tested. Which inhibition did it give?
A: The inhibition was -0.1% (inactive).

Q: With CN1CCN(C(c2cc3cc4c(cc3[nH]c2=O)OCCO4)c2nnnn2C2CCCC2)CC1 (stereo unspecified) as the molecule, how does the inhibition read?
A: Its inhibition is 0.88% (inactive).

Q: With CN1CCN(/N=C/c2ccc(C#N)cc2)CC1 as the molecule, how does the inhibition read?
A: Its inhibition is 1.07% (inactive).

Q: For COc1ccc(S(=O)(=O)N(C)CC(=O)N2CCCC2)cc1Cl, which inhibition is on record?
A: The inhibition was 1.26% (inactive).

Q: Which inhibition does the source give for CCS(=O)(=O)c1ccc(O)c(NC(=O)COc2ccc(Cl)cc2)c1 here?
A: The inhibition was 0.2% (inactive).

Q: For CCOC(=O)C1=C(C)NC(=S)NC1c1cccs1 (stereo unspecified), which inhibition is on record?
A: The inhibition was -0.3% (inactive).

Q: Cc1ccc(Nc2c(F)c(F)c(F)c(F)c2C(=O)O)c(C)c1 was tested. Which inhibition did it give?
A: The inhibition was -0.24% (inactive).

Q: CC(C)/C=N/NC(=O)c1cc(Br)ccc1O was tested. Which inhibition did it give?
A: The inhibition was 0.05% (inactive).

Q: For C=CCn1c(SCCOc2ccc(OC)cc2)nnc1C(NC(=O)c1ccc(OC)cc1)C(C)C (stereo unspecified), which inhibition is on record?
A: The inhibition was 48.2% (active).

Q: With CS(=O)(=O)N1CCC(C(=O)N2CCN(c3ccccc3)CC2)CC1 as the molecule, how does the inhibition read?
A: The inhibition was 0.86% (inactive).

Q: Which inhibition does the source give for CCOc1ccc2nc(NC(=O)c3cc([N+](=O)[O-])ccc3N3CCOCC3)sc2c1 here?
A: The inhibition was -1.41% (inactive).

Q: For CCC(C)(C)NC(=O)CN(C(=O)C(=O)Nc1ccc2c(c1)OCCO2)C(C)(C)CC, which inhibition is on record?
A: Its inhibition is 2.48% (inactive).

Q: With CCC(=O)/C(=C(/O)c1ccccc1)c1nc2ccccc2[nH]1 as the molecule, how does the inhibition read?
A: Its inhibition is 0.14% (inactive).

Q: With CC1CN(CCCOc2ccccc2-c2ccccc2)CC(C)O1 (stereo unspecified) as the molecule, how does the inhibition read?
A: Its inhibition is 3.45% (inactive).

Q: How did the inhibition turn out when S=c1[nH]nc(NCCc2ccccc2)s1 was run?
A: The inhibition was -0.12% (inactive).

Q: Which inhibition does the source give for CN(C)c1ccc(/C=N/NC(=O)C(O)c2ccc(Br)cc2)cc1 (stereo unspecified) here?
A: The inhibition was 0.7% (inactive).

Q: C=CCn1c(SCC(=O)c2ccc(Br)cc2)nnc1C(C)NC(=O)Cc1ccc(OC)cc1 (stereo unspecified) was tested. Which inhibition did it give?
A: The inhibition was 1.19% (inactive).
